Molecules are shown by their SMILES. Potency and affinity values are given separately. A number with no mark means an inactive call. How the calls were made is not given here.

Sequence of CAAX prenyl protease 2 (Homo sapiens) (Q9Y256 whole entry, looked up): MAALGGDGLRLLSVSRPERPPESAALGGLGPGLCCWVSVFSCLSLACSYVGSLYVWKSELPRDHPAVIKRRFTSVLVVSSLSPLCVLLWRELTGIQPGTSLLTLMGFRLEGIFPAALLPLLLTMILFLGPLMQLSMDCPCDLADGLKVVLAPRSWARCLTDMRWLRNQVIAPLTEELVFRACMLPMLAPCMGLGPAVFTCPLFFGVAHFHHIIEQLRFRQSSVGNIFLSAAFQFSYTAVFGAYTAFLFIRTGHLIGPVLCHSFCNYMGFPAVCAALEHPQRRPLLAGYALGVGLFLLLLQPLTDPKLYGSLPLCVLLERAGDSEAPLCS

The experiment addresses CAAX prenyl protease 2 (Homo sapiens) (UniProt Q9Y256). The experiment can be described thus: inhibition of Ras-converting CAAX protease Rce1 – biochemical, yeast membranes, quenched-peptide fluorescence, cherry-pick, dose response (AID 588849). The settings on record: yeast membrane fractions expressing human Rce1, quenched-peptide fluorescence, 4 h; series mostly up to 10 µM; activity change, negative = inhibition: at the top concentration.
As to `CCc1cc(=O)oc2c3c(cc(OCC(=O)NCCCC(=O)O)c12)OC(C)(C)CC3`, the “activity change, negative = inhibition” value is 58.4%.

Consider `CCCCNC(=O)C(CC)Sc1nc2sc(C(=O)OC)c(C)c2c(=O)n1N` (stereo not drawn), for which the “activity change, negative = inhibition” value is -16.2%.

As for `Cc1cccc(-c2nnc(SCc3ccc(C#N)cc3)n2Cc2ccco2)c1`, the “activity change, negative = inhibition” value was -2.37%.

On to `Cc1cc(N/N=C/c2ccc(O)c(C)c2O)nc(-c2ccccc2O)n1`, for which the “activity change, negative = inhibition” value is 0.948%.

Turning to `O=C(C1CCC(=O)N(C2CC2)C1)N1CCN(c2ccccc2Cl)CC1` (stereo not drawn), the “activity change, negative = inhibition” value was 1.85%.

Turning to `O=C(COc1ncnc2cc([N+](=O)[O-])ccc12)NC(=O)NC1CCCCC1`, the “activity change, negative = inhibition” value is 0.658%.

For the compound `CCn1c(C)nc2c(=O)oc3ccccc3c21`, the “activity change, negative = inhibition” value was 12%.

For `C=CCn1c(SCc2ccc(C#N)cc2)nnc1-c1ccc(C)cc1`, the “activity change, negative = inhibition” value is -1.26%.

In the case of `CCCNC(=O)c1c(N)n(-c2ccc(S(N)(=O)=O)cc2)c2nc3ccccc3nc12`, the “activity change, negative = inhibition” value was -168%.

In the case of `COc1ccc(C2CC(c3ccc4ccccc4c3)=NN2C(=O)CNC2CCCCC2)cc1` (stereo not drawn), the “activity change, negative = inhibition” value is -16.3%.

Turning to `COc1ccccc1NC(=O)/C(=C\c1cccnc1)NC(=O)c1ccc(C)cc1`, the “activity change, negative = inhibition” value is -14%.

`CCOC(=O)c1sc2nc(C3CC3)cc(-c3ccc(F)cc3)c2c1N`: the “activity change, negative = inhibition” value was 8.35%.

For the compound `Cc1ccc2nc(N(CCN(C)C)C(=O)c3ccc4ccccc4c3)sc2c1`, the “activity change, negative = inhibition” value is -9.24%.

Consider `CCN(Cc1ccccc1)S(=O)(=O)c1ccc(C(=O)N(CCCN(C)C)c2nc3cc(C)cc(C)c3s2)cc1`, for which the “activity change, negative = inhibition” value was -14.8%.

Consider `COC(=O)c1cnn2c3c(c(C)nc12)CCCC3`, for which the “activity change, negative = inhibition” value is -3.96% [at 3.5 µM].

Regarding `COc1cccc2c(=O)c(C(=O)O)c[nH]c12`, the “activity change, negative = inhibition” value is -1.31%.

For the compound `CCOC(=O)C[C@H]1c2ccccc2S(=O)(=O)N1Cc1cc(OC)c(OC)c(OC)c1`, the “activity change, negative = inhibition” value is -1.29%.

Turning to `CCN1CCN(c2ccc(NC(=O)c3cccc(OCc4ccccc4)c3)cc2)CC1`, the “activity change, negative = inhibition” value is -8.32%.

For `CN(C)CC(C)(C)CNC(=S)NCc1ccc2c(c1)OCO2`, the “activity change, negative = inhibition” value is -17.6%.

With `O=C(Nc1ccc(F)cc1)Oc1ccccc1N1CCOCC1`, the “activity change, negative = inhibition” value was 14.8%.

On to `Cc1cccc(NC(=O)C2(c3ccc([N+](=O)[O-])cc3)CCCC2)c1`, for which the “activity change, negative = inhibition” value is 8.88%.

For the compound `O=C1CCN(Cc2ccccc2)CCN1[C@H](CSc1ccccc1)Cc1ccccc1`, the “activity change, negative = inhibition” value was -12.4%.

On to `CCCC(=O)N1CCN(c2ccc(NC(=O)c3cc4ccccc4o3)cc2Cl)CC1`, for which the “activity change, negative = inhibition” value is -12%.

For the compound `Cc1ccc(SCc2c(C(=O)N/N=C/c3ccccc3)nnn2-c2nonc2N)cc1`, the “activity change, negative = inhibition” value was -19.6%.

For the compound `CCCOc1ccc(-c2c(C(=O)N/N=C/c3cccs3)nnn2-c2nonc2N)cc1`, the “activity change, negative = inhibition” value was 0.204%.

With `COc1cc2c(cc1OC)C(C)N(C(=O)c1cc3c(=O)oc4ccc(C)cc4c3s1)CC2` (stereo not drawn), the “activity change, negative = inhibition” value is 14.6%.

Take `COCCN1C(=O)/C(=C/c2ccc(Oc3ccc([N+](=O)[O-])cn3)c(OC)c2)SC1=Nc1ccccc1`: the “activity change, negative = inhibition” value is -9.83%.

Turning to `Nc1nnnn1/N=C/c1ccccc1OCc1ccc(Cl)cc1Cl`, the “activity change, negative = inhibition” value is -1.75%.

Turning to `COc1ccc(CCN(C)C(=O)c2ccc(S(=O)(=O)Nc3ccccc3C)cc2)cc1OC`, the “activity change, negative = inhibition” value is 2.88%.

For `COc1ccc(C2c3c(ncn(CCN4CCOCC4)c3=N)Oc3ccc4ccccc4c32)cc1` (stereo not drawn), the “activity change, negative = inhibition” value was -8.64%.

As to `CC(Cc1cccs1)NC(=O)Nc1ccc([N+](=O)[O-])cc1` (stereo not drawn), the “activity change, negative = inhibition” value was -3.92%.

Consider `CC(C)c1cccc(OCC(=O)Nc2ccc(S(=O)(=O)Nc3ccccn3)cc2)c1`, for which the “activity change, negative = inhibition” value is 3.44%.

Consider `COc1ccc(Cc2nc3ccc(C(=O)N4CCCC4)cc3o2)cc1`, for which the “activity change, negative = inhibition” value is -2.01%.

For the compound `CCn1cc(/C=C(\NC(=O)c2ccccc2F)C(=O)N2CCCC2)c2ccccc21`, the “activity change, negative = inhibition” value was -16.6%.

Consider `CN(C)CCN(C(=O)c1ccc2ccccc2c1)c1nc2ccc(Br)cc2s1`, for which the “activity change, negative = inhibition” value was -23.5%.

Take `COc1ccccc1/C=C/C=N/NC(=O)CN1CCN(S(=O)(=O)c2ccc(C)cc2)CC1`: the “activity change, negative = inhibition” value is -15.5%.

Consider `Cc1ccc(-c2cc(-c3ccccc3)c(C#N)c(Br)n2)cc1`, for which the “activity change, negative = inhibition” value was 3.27%.

As to `Cc1ccc(C(=O)c2c3ccc(C(F)(F)F)cc3[n+]([O-])n2CCCC(N)=O)cc1`, the “activity change, negative = inhibition” value is 9.34%.

The values above are taken from PubChem BioAssay AID588849 (Broad Institute, 2011).
